Reference: PubChem BioAssay AID504582 (Broad Institute, 2011)
Out of some 340,000 compounds screened, about 2,300 (0.68%) were called active. Rule as the data show it: active = growth rescue above about 28% (passing the limit was not always enough); inconclusive = no clear call, values can overlap the other calls. The entries come from a sample that favours actives as a whole.

experiment: rescue of yeast from PfHsp40 toxicity, primary screen, S. cerevisiae, ATP luminescence (AID 504582);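 also: yeast W303a lacking pdr1 and pdr3 grown in galactose medium; growth measured after three days at 30 °C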; conditions: S. cerevisiae expressing PfHsp40, growth rescue, at 12.5 µM, active compounds read high

| SMILES | growth rescue |
| --- | --- |
| O=S(=O)(c1cccc(Cn2nnc(-c3ccc(F)cc3)n2)c1)N1CCOCC1 | 1.33% (inactive) |
| O=c1oc2ccccc2cc1-c1cn(-c2ccccc2)c(=S)[nH]1 | 2.32% (inactive) |
| CC(C)c1ccc(Nc2nnc(SCC(=O)c3nnc(-c4ccccc4)o3)s2)cc1 | 200% (active) |
| COc1ccc(-c2nc3n(c(=O)c2C#N)CCS3)c(OC)c1 | -0.93% (inactive) |
| O=C(Cn1nnc(-c2ccccc2)n1)N/N=C/c1ccc(-c2ccc(Cl)cc2)o1 | -1.63% (inactive) |
| CCc1ccc(NC(=O)NC(C)c2ccc3c(c2)OCO3)cc1 (stereo not drawn) | 1.14% (inactive) |
| CC(C)CNC(=O)COC(=O)/C=C/c1ccccc1[N+](=O)[O-] | -0.287% (inactive) |
| COc1cc(NC(=O)CSc2ccc(-c3cccnc3)nn2)cc(OC)c1 | -0.74% (inactive) |
| Nc1ccccc1SC(C[N+](=O)[O-])c1ccccc1 (stereo not drawn) | 33.7% (active) |
| COc1ccc(OC)c(C(=O)c2ccc(C(=O)N3CCN(Cc4csc(C)n4)CC3)cc2)c1 | -1.18% (inactive) |
| COc1ccccc1C(=O)NN1C(=O)C2C3C=CC(O3)C2C1=O (stereo not drawn) | 0.742% (inactive) |
| Cc1ccc(N2C(=O)C3N=NN(CC(=O)N4N=C(c5cccc6ccccc56)CC4c4ccccc4)C3C2=O)cc1 (stereo not drawn) | -1.11% (inactive) |
| O=C(OCCN=C1NS(=O)(=O)c2ccccc21)c1cccc([N+](=O)[O-])c1 | 0.884% (inactive) |
| Cc1c(C(=O)N(C)CCc2cnn(C)c2)oc2c(F)cccc12 | 6.8% (inactive) |
| CN1CCN(C(=O)N2c3ccccc3CCc3ccccc32)CC1 | -1.45% (inactive) |
| Cc1ccc(C(NC(=O)N2CCCC2)C(Cl)(Cl)Cl)cc1F (stereo not drawn) | -0.492% (inactive) |
| Cc1cccc(-c2oc3ccc(-c4ccc5c(c4)OCO5)cc3c2C#Cc2cncn2C)c1 | 0.141% (inactive) |
| Cn1c(CCc2ccccc2)nnc1SCC(N)=O | 0.061% (inactive) |
| CC(=O)Nc1ccc(S(=O)(=O)NCC(=O)OCC(=O)c2ccc[nH]2)cc1 | -1.02% (inactive) |
| CN(CCOc1ccc(Br)cc1)CC(=O)Nc1cccc(S(=O)(=O)NC2=NCCC2)c1 | -0.17% (inactive) |
| Cc1c(C(=O)NCCN2C(=O)S/C(=C\c3cccs3)C2=O)cccc1[N+](=O)[O-] | 0.66% (inactive) |
| COc1ccc(C2OC(=O)CC2C(=O)NC(C)C)cc1 (stereo not drawn) | -0.42% (inactive) |
| CC1(C)NC(=O)N(CCCCSc2ccc(Cl)cc2)C1=O | 0.18% (inactive) |
| Cc1ccc(S(=O)(=O)N2CCOCC2)cc1NC(=O)COC(=O)c1cnccn1 | 0.734% (inactive) |

| SMILES | growth rescue |
| --- | --- |
| COC(=O)Cn1cnc2scc(-c3ccc(C)c(C)c3)c2c1=O | 151% (active) |
| CCCc1nc2scc(-c3ccc(C)cc3)c2c(=O)n1N | 0.943% (inactive) |
| COc1cccc(NC(=O)C2CCCN2C(=O)OCc2ccccc2)c1 (stereo not drawn) | 0.607% (inactive) |
| CCNC(=O)c1cnn(-c2ccccc2)c1-c1ccccc1 | -3.15% (inactive) |
| COc1cc(C(=O)OCC(=O)NC23CC4CC(CC(C4)C2)C3)cc(OC)c1OC | 0.746% (inactive) |
| O=C(O)c1cc2c(cc1NC(=O)c1c(F)cccc1Cl)OCCCO2 | -1.32% (inactive) |
| CN(Cc1ccc(F)cc1)C(=O)CN1C(=O)c2ccccc2S1(=O)=O | -1.04% (inactive) |
| Cc1ccc(C(=O)N2CC(=O)Nc3ccc(F)cc3C2c2ccc(F)cc2)cc1 (stereo not drawn) | 1.27% (inactive) |
| Cc1ccc2c(C)c(C(=O)N(C)CCC3CCCCO3)oc2c1C (stereo not drawn) | 15.7% (inactive) |
| COc1ccc(C2N=C(N)N=C(N)N2c2ccccc2)cc1OC (stereo not drawn) | 0.038% (inactive) |
| COc1cc(C=NNC(=O)c2cccnc2)ccc1OC(=O)c1ccccc1F | 1.77% (inactive) |
| COc1cc(/C=N/O)cc(Br)c1OS(=O)(=O)c1ccc(C)cc1 | -0.295% (inactive) |
| CC12CCC(C(=O)N(NC(=O)c3ccccc3O)C1=O)C2(C)C (stereo not drawn) | 64.6% (active) |
| Cc1cccc(NC(=O)c2ccc(S(=O)(=O)N(C)c3ccccc3)cc2)n1 | -1.12% (inactive) |
| CC(=O)c1cccc(NC(=S)N2CCN(S(C)(=O)=O)CC2)c1 | -0.215% (inactive) |
| CCCCNC(=S)N/N=C1\CCCCc2ccccc21 | 63.9% (active) |
| Cn1cccc1C(C#N)c1ccccc1C#N (stereo not drawn) | -0.257% (inactive) |
| O=S(=O)(NCc1ccccc1)c1ccc(S(=O)(=O)N2CCCC2)cc1 | 0.759% (inactive) |
| COc1ccc(Oc2cn[nH]c2-c2ccc(OC)cc2O)cc1 | 10.8% (inactive) |
| Cc1ccccc1CSCCNC(=O)c1ccc(Cl)c(S(=O)(=O)N2CCOCC2)c1 | 1.98% (inactive) |
| O=C(NC(=S)Nc1cccc(-c2ccc(CO)o2)c1)c1cccs1 | 5.49% (inactive) |
| COc1cccc(/C=N/Nc2ncc(C(F)(F)F)cc2Cl)c1O | 233% (active) |
| Cc1ccc(CNC(=O)CC2Sc3ccccc3NC2=O)cc1 (stereo not drawn) | 0.304% (inactive) |
| CCCCC(=O)NC(c1ccc(OC)c(OC)c1)c1ccc2cccnc2c1O (stereo not drawn) | 222% (active) |

| SMILES | growth rescue |
| --- | --- |
| FC(F)(F)c1ccnc(Oc2ccc(C3=NCCS3)cc2)c1 | 4.54% (inactive) |
| O=C(NCC1COc2ccccc2O1)C1(c2ccccc2)CCCC1 (stereo not drawn) | 2.05% (inactive) |
| CCCCNc1c(-c2ccc(OC)c(Sc3ccc(OC)cc3)c2)nc2ccc(Cl)cn12 | 19.1% (inactive) |
| Cc1ccnc2nc(C(=O)Nc3nnc(-c4ccccc4)o3)nn12 | -0.238% (inactive) |
| CCOc1ccccc1Oc1cn[nH]c1-c1ccc(OC)cc1O | 125% (active) |
| Cc1nc2ccccn2c1C(=O)NN=C1CCN(C)CC1 | -0.557% (inactive) |
| CCOC(=O)Nc1ccc2c(c1)N(C(=O)CCCl)c1ccccc1[S@]2=O | 1.15% (inactive) |
| COc1ccc(/C=C(\C#N)C(=O)NCCCn2ccnc2)cc1 | -0.489% (inactive) |
| O=C(CN1C(=O)NC2(CCCC2)C1=O)Nc1ccc(F)c(F)c1F | -0.549% (inactive) |
| COc1ccc(C(CNC(=O)c2ccc(S(=O)(=O)Nc3ccccc3F)cc2)N(C)C)cc1 (stereo not drawn) | 33.3% (active) |
| O=C(/C=C/c1ccccc1[N+](=O)[O-])OCC(=O)N1CCCC1 | 48.9% (active) |
| CN1CCN(c2nc(Nc3ccc(O)cc3)nc3ccccc23)CC1 | -0.529% (inactive) |
| CC1=CC(C)(C)N(C(=O)CSc2nccn2C)c2cc(C)ccc21 | -0.0285% (inactive) |
| COc1ccccc1/C=N\Nc1cc(C)nc(-n2nc(C)cc2C)n1 | 143% (active) |
| CSCCC(NC(=O)c1ccccc1)C(=O)N1CCN(Cc2ccc(Cl)cc2)CC1 (stereo not drawn) | 0.474% (inactive) |
| Cc1cc(C)n(CC(O)COc2ccc(C(C)(C)C)cc2)n1 (stereo not drawn) | 0.193% (inactive) |
| COc1ccc2[nH]c3c(C)c4cc[n+](C)cc4c(C)c3c2c1 | 122% (active) |
| Cc1noc(C)c1COc1ccc(C(=O)NCCOc2ccccc2)cc1 | 0.221% (inactive) |
| O=C(N/N=C/c1ccc(Cl)c(Cl)c1)c1ccc2nc[nH]c2c1 | 0.517% (inactive) |
| Cc1cccc(OCC(O)CN2CCN(S(=O)(=O)c3ccc(C)cc3C)CC2)c1 (stereo not drawn) | 0.709% (inactive) |
| CC(Sc1nnc(-c2cccs2)n1C1CC1)C(=O)NCC1CCCO1 (stereo not drawn) | -0.606% (inactive) |
| O=C(CN1C(=O)NC2(CCCCC2)C1=O)NCCC1=CCCCC1 | -1.2% (inactive) |
| Cn1ncc(Br)c1C(=O)NC1CCCC1 | -0.467% (inactive) |
| Cc1ccc(S(=O)(=O)NCC(=O)N(CC(=O)NC(C)(C)C)Cc2cccs2)cc1 | -1.96% (inactive) |

| SMILES | growth rescue |
| --- | --- |
| CC(=O)c1cc(NC(=O)c2ccccc2)c(=O)oc1/C=C/N(C)C | 1.15% (inactive) |
| CCOc1ccccc1N(CC(=O)NC1CCCCC1)C(=O)CCCC(=O)Nc1ccccn1 | 0.515% (inactive) |
| CN(C)C(=O)CCC(=O)N1CCCCC1C(=O)Nc1ccc(Oc2ccccc2F)cc1 (stereo not drawn) | 141% (active) |
| Oc1ccccc1C1=NN(c2ccccc2)C(c2ccccc2)C1 (stereo not drawn) | 134% (active) |
| CC/C(=N\NC(=O)c1ccccc1Cl)c1ccc(Br)s1 | -0.619% (inactive) |
| Cc1ccc(NC(=O)COc2ccc(/C=N\NC(=O)c3cccnc3)cc2)cc1C | -0.012% (inactive) |
| Cn1cncc1C#Cc1c(-c2ccsc2)sc2ccccc12 | 311% (active) |
| COc1ccccc1CNC(=O)C1CCN(C(=O)[C@@H]2Cc3ccccc3CN2)CC1 | -0.254% (inactive) |
| COC(=O)c1cccc([N+](=O)[O-])c1CS(=O)(=O)c1ccc(C)cc1 | -1.34% (inactive) |
| CC(=O)c1ccc(S(=O)(=O)Nc2ccc(C(=O)NCC(c3ccccc3)N(C)C)cc2)cc1 (stereo not drawn) | 0.039% (inactive) |
| O=C(Nc1ccc(OC(F)(F)F)cc1)c1ccc2c(c1)no[n+]2[O-] | 178% (active) |
| Cc1cc(C(=O)NCCc2ccc(Cl)cc2)c(C)o1 | 52.1% (active) |
| O=C(CSc1nc(C2CC2)nc2ccccc12)Nc1ccc2c(c1)OCCO2 | 0.157% (inactive) |
| CCOC(=O)c1cnc(-n2nc(C)cc2C)nc1NNc1cc(C)nc(-c2ccccc2)n1 | 0.854% (inactive) |
| CCCCCC(O)c1cccc(OCc2ccc3ccccc3n2)c1 (stereo not drawn) | 57.6% (active) |
| Cc1[nH]c2c(C(=O)N3CCCC(CCC(=O)NCc4ccccc4F)C3)cccc2c1C (stereo not drawn) | 1.34% (inactive) |
| O=C(Cc1ccc(Br)cc1)NCCc1ccccc1 | 1.3% (inactive) |
| O=C(NCc1ccco1)C1CCCN(S(=O)(=O)c2cnc[nH]2)C1 (stereo not drawn) | 0.411% (inactive) |
| CC[C@]12c3[nH]c4ccc(OC)cc4c3CCN1C(=O)C(CC(=O)NCc1ccco1)C[C@@H]2C(=O)N1CCN(C(=O)C2CC2)CC1 (stereo partly drawn) | -1.76% (inactive) |
| CC12CCC(=O)N1C(C(=O)NCCN1C(=O)S/C(=C\c3ccccc3F)C1=O)CS2 (stereo not drawn) | -1.34% (inactive) |
| CCOC(=O)c1sc(NC(=O)c2sc(C)nc2C)nc1C | -1.17% (inactive) |
